Test results: PubChem BioAssay AID1159580 (chemical genetic matrix, 2015)
In all, about 5,500 compounds went through this assay and about 2,000 (36%) were called active. About 18% were inconclusive and are not listed. No stated cut-off is given here; in the data, active means normalized growth mostly below about 0.91 (no sharp cut-off); inconclusive means no clear call, values can overlap the other calls; inactive means mostly above about 0.92. Some of the results follow.

Experiment: chemical genetic growth profiling, strain panel (AID 1159580);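 further: tested at 20 µM; growth read once vehicle control cultures reached saturation at 30 °C; 1 = growth at the plate median or of vehicle wells; lower values mean less growth of the strain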
Conditions: growth OD

Measured: normalized growth

COC(=O)c1c(C)cc(OC(=O)c2c(C)c(Cl)c(O)c(C=O)c2O)c(C)c1O
inactive: S. cerevisiae deletion strains, locus YAL013W, strain DEP1, active compounds read low 1 | S. cerevisiae deletion strains, locus YBR021W, strain FUR4, active compounds read low 1 | S. cerevisiae deletion strains, locus YBR229C, strain ROT2, active compounds read low 1 | S. cerevisiae deletion strains, locus YCL029C, strain bik1, active compounds read low 0.985 | S. cerevisiae deletion strains, locus YDL035C, strain GPR1, active compounds read low 1.01 | S. cerevisiae deletion strains, locus YDL074C, strain BRE1, active compounds read low 1 | S. cerevisiae deletion strains, locus YDL101C, strain DUN1, active compounds read low 0.978 | S. cerevisiae deletion strains, locus YDL134C, strain PPH21, active compounds read low 0.994 | S. cerevisiae deletion strains, locus YDL185W, strain tfp1, active compounds read low 0.963 | S. cerevisiae deletion strains, locus YDL192W, strain arf1, active compounds read low 0.993 | S. cerevisiae deletion strains, locus YDR101C, strain arx1, active compounds read low 0.995 | S. cerevisiae deletion strains, locus YDR150W, strain NUM1, active compounds read low 0.984 | S. cerevisiae deletion strains, locus YDR162C, strain NBP2, active compounds read low 0.997 | S. cerevisiae deletion strains, locus YDR318W, strain mcm21, active compounds read low 0.99 | S. cerevisiae deletion strains, locus YDR388W, active compounds read low 0.985 | S. cerevisiae deletion strains, locus YDR502C, strain sam2, active compounds read low 0.984 | S. cerevisiae deletion strains, locus YEL061C, strain CIN8, active compounds read low 0.99 | S. cerevisiae deletion strains, locus YER110C, active compounds read low 0.989 | S. cerevisiae deletion strains, locus YER155C, strain BEM2, active compounds read low 1 | S. cerevisiae deletion strains, locus YER167W, strain BCK2, active compounds read low 1 | S. cerevisiae deletion strains, locus YGL078C, strain dbp3, active compounds read low 0.984 | S. cerevisiae deletion strains, locus YGL086W, strain mad1, active compounds read low 0.993 | S. cerevisiae deletion strains, locus YGL248W, strain PDE1, active compounds read low 0.979 | S. cerevisiae deletion strains, locus YGR078C, strain PAC10, active compounds read low 0.988 | S. cerevisiae deletion strains, locus YGR135W, strain pre9, active compounds read low 0.982 | S. cerevisiae deletion strains, locus YGR229C, strain SMI1, active compounds read low 0.971 | S. cerevisiae deletion strains, locus YGR252W, strain gcn5, active compounds read low 1 | S. cerevisiae deletion strains, locus YHR030C, strain SLT2, active compounds read low 0.993 | S. cerevisiae deletion strains, locus YHR079C, strain IRE1 (second series), active compounds read low 0.987 | S. cerevisiae deletion strains, locus YHR094C, strain hxt1, active compounds read low 0.987 | S. cerevisiae deletion strains, locus YHR129C, strain ARP1, active compounds read low 1 | S. cerevisiae deletion strains, locus YHR200W, strain rpn10, active compounds read low 0.985 | S. cerevisiae deletion strains, locus YIL066C, strain RNR3, active compounds read low 0.973 | S. cerevisiae deletion strains, locus YIL073C, strain SPO22, active compounds read low 0.906 | S. cerevisiae deletion strains, locus YIL125W, strain kgd1, active compounds read low 1 | S. cerevisiae deletion strains, locus YIR030C, strain dcg1, active compounds read low 0.983 | S. cerevisiae deletion strains, locus YJL095W, strain BCK1, active compounds read low 1.01 | S. cerevisiae deletion strains, locus YJL134W, strain LCB3, active compounds read low 0.989 | S. cerevisiae deletion strains, locus YJL168C, strain set2, active compounds read low 0.992 | S. cerevisiae deletion strains, locus YJL187C, strain SWE1 (second series), active compounds read low 0.983 | S. cerevisiae deletion strains, locus YJR043C, strain POL32, active compounds read low 1 | S. cerevisiae deletion strains, locus YJR075W, strain HOC1, active compounds read low 1 | S. cerevisiae deletion strains, locus YKL009W, strain mrt4, active compounds read low 0.984 | S. cerevisiae deletion strains, locus YKL068W, active compounds read low 0.984 | S. cerevisiae deletion strains, locus YKL085W, strain MDH1 (second series), active compounds read low 0.996 | S. cerevisiae deletion strains, locus YKL085W, strain MDH1, active compounds read low 0.996 | S. cerevisiae deletion strains, locus YKL190W, strain CNB1, active compounds read low 0.992 | S. cerevisiae deletion strains, locus YKR001C, strain vps1, active compounds read low 0.989 | S. cerevisiae deletion strains, locus YLR039C, strain RIC1, active compounds read low 1 | S. cerevisiae deletion strains, locus YLR058C, strain SHM2, active compounds read low 0.988 | S. cerevisiae deletion strains, locus YLR102C, strain apc9, active compounds read low 0.982 | S. cerevisiae deletion strains, locus YLR262C, strain YPT6, active compounds read low 0.968 | S. cerevisiae deletion strains, locus YLR268W, strain sec22, active compounds read low 0.972 | S. cerevisiae deletion strains, locus YLR330W, strain CHS5, active compounds read low 0.993 | S. cerevisiae deletion strains, locus YLR342W, strain FKS1 (second series), active compounds read low 0.979 | S. cerevisiae deletion strains, locus YLR371W, strain rom2, active compounds read low 0.98 | S. cerevisiae deletion strains, locus YLR418C, strain cdc73, active compounds read low 1 | S. cerevisiae deletion strains, locus YML016C, strain PPZ1, active compounds read low 0.992 | S. cerevisiae deletion strains, locus YML032C, strain rad52, active compounds read low 0.981 | S. cerevisiae deletion strains, locus YML124C, strain tub3, active compounds read low 0.985 | S. cerevisiae deletion strains, locus YMR078C, strain ctf18, active compounds read low 0.981 | S. cerevisiae deletion strains, locus YMR223W, strain ubp8, active compounds read low 0.979 | S. cerevisiae deletion strains, locus YMR263W, strain SAP30, active compounds read low 0.971 | S. cerevisiae deletion strains, locus YMR307W, strain GAS1, active compounds read low 0.972 | S. cerevisiae deletion strains, locus YNL067W, strain RPL9B, active compounds read low 0.995 | S. cerevisiae deletion strains, locus YNL128W, strain TEP1, active compounds read low 0.998 | S. cerevisiae deletion strains, locus YNL153C, strain GIM3, active compounds read low 0.986 | S. cerevisiae deletion strains, locus YNL233W, strain BNI4, active compounds read low 0.989 | S. cerevisiae deletion strains, locus YNL250W, strain rad50, active compounds read low 0.997 | S. cerevisiae deletion strains, locus YNL271C, strain bni1, active compounds read low 0.996 | S. cerevisiae deletion strains, locus YNL298W, strain CLA4, active compounds read low 0.98 | S. cerevisiae deletion strains, locus YNL307C, strain MCK1, active compounds read low 0.98 | S. cerevisiae deletion strains, locus YNL322C, strain KRE1, active compounds read low 1 | S. cerevisiae deletion strains, locus YNR052C, strain pop2, active compounds read low 0.979 | S. cerevisiae deletion strains, locus YOL006C, strain TOP1, active compounds read low 1.03 | S. cerevisiae deletion strains, locus YOL012C, strain htz1 0.881 | S. cerevisiae deletion strains, locus YOL147C, strain pex11, active compounds read low 0.981 | S. cerevisiae deletion strains, locus YOR061W, strain CKA2, active compounds read low 0.999 | S. cerevisiae deletion strains, locus YOR069W, strain VPS5, active compounds read low 0.986 | S. cerevisiae deletion strains, locus YOR136W, strain idh2, active compounds read low 0.993 | S. cerevisiae deletion strains, locus YOR144C, strain elg1, active compounds read low 0.978 | S. cerevisiae deletion strains, locus YOR184W, strain ser1, active compounds read low 0.976 | S. cerevisiae deletion strains, locus YOR316C, strain cot1, active compounds read low 0.996 | S. cerevisiae deletion strains, locus YPL055C, strain LGE1, active compounds read low 0.984 | S. cerevisiae deletion strains, locus YPL241C, strain CIN2, active compounds read low 0.989 | S. cerevisiae deletion strains, locus YPR119W, strain clb2, active compounds read low 0.975 | S. cerevisiae deletion strains, locus YPR141C, strain kar3, active compounds read low 0.986 | S. cerevisiae deletion strains, locus YPR163C, strain tif3, active compounds read low 0.977 | S. cerevisiae deletion strains, locus YPR167C, strain met16, active compounds read low 0.993 | S. cerevisiae deletion strains, strain wtn01, active compounds read low 0.975 | S. cerevisiae strains, strain wild type, active compounds read low 1.01
